{"source": "PubChem BioAssay (NCATS)", "note": "Records with an inconclusive call do not appear. Activity calls are given as the source filed them. The call rests on the fitted dose curve; in most records, active means well fitted inhibition curve with a large enough effect in the repeat runs; inconclusive means weak or mixed curves; inactive means flat fitted curve, though single readings scatter. Potency means the concentration at half of the fitted maximal effect."}
{"target": "Cytochrome P450 2D6 (Homo sapiens) (UniProt P10635)", "sequence (P10635 whole entry, looked up)": "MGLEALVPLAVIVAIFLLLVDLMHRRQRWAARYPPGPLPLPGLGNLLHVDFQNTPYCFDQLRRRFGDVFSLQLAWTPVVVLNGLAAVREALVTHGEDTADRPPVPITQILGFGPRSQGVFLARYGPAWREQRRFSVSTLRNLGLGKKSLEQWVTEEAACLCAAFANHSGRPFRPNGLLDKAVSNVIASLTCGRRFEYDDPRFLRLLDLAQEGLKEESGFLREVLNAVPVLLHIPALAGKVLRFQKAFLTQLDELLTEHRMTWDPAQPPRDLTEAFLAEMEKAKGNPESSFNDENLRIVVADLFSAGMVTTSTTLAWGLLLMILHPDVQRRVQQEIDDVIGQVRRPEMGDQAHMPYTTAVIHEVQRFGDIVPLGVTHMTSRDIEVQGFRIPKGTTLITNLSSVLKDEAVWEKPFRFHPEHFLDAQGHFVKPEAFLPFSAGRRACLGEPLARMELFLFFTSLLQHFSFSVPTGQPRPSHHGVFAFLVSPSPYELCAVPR", "experiment": "Cytochrome P450 family 2 subfamily D member 6 (CYP2D6) small molecule antagonists: luciferase biochemical (cell-free) qHTS assay (AID 1645840); further: nearly all actives have a fitted effect of over 55% in size", "conditions": "P450-Glo CYP2D6 enzyme, luciferin luminescence, 1 h; series mostly up to 57.4 µM", "in_short": "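P450-Glo CYP2D6 system: proluciferin substrate converted by enzyme to luciferin, read by luminescence proportional to activity. Enzyme-substrate mix with compound 10 min at room temperature, then NADPH regeneration 1 h before detection reagent.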"}
{"smiles": "C=CCN1C[C@H](C)N([C@H](c2ccc(C(=O)N(CC)CC)cc2)c2cccc(OC)c2)C[C@H]1C", "Potency": "2.45 µM (active)"}
{"smiles": "COc1c2c(cc3c1OCO3)CCN(C)C2", "Potency": "2.45 µM (active)"}
{"smiles": "CC(C)=CC1C(C(=O)OCN2C(=O)C3=C(CCCC3)C2=O)C1(C)C", "note": "(stereo unspecified)", "Potency": "6.92 µM (active)"}
{"smiles": "CC(NC(C)(C)C)C(=O)c1cccc(Cl)c1", "note": "(stereo unspecified)", "Potency": "11 µM (active)"}
{"smiles": "C[C@]12CCC(=O)C=C1CC[C@@H]1[C@H]3CC[C@](C)(O)[C@@]3(C)CC[C@@H]12", "Potency": "43.5 µM (active)"}
{"smiles": "COc1cccc2c1C(=O)c1c(O)c3c(c(O)c1C2=O)C[C@@](O)(C(=O)CO)CC3OC1CC(N2CCOC(OC)C2)C(O)C(C)O1", "note": "(stereo partly specified)", "Potency": "inactive"}
{"smiles": "O=C1CN=C(c2ccccc2)c2cc([N+](=O)[O-])ccc2N1", "Potency": "inactive"}
{"smiles": "O=C1c2ccccc2C(=O)C1C(=O)C(c1ccccc1)c1ccccc1", "Potency": "19.2 µM (active)"}
{"smiles": "CN1CCC(O)(c2ccc(F)cc2)C(C(=O)c2ccc(F)cc2)C1", "note": "(stereo unspecified)", "Potency": "24.5 µM (active)"}
{"smiles": "ClCCN1CCCC1", "Potency": "inactive"}
{"smiles": "Nc1nc(N)nc(NC2CC2)n1", "Potency": "inactive"}
{"smiles": "COc1cccc([C@@]2(O)CCCC[C@@H]2CN(C)C)c1", "Potency": "inactive"}
{"smiles": "CC1(C)C(C=C(Cl)Cl)C1C(=O)OC(C#N)c1cccc(Oc2ccccc2)c1", "note": "(stereo unspecified)", "Potency": "inactive"}
{"smiles": "C[C@]12CCC(=O)C=C1CC[C@@H]1[C@@H]2CC[C@@]2(C)[C@H]1CC[C@]2(C)O", "Potency": "inactive"}
{"smiles": "CCN[C@H](C)Cc1cccc(C(F)(F)F)c1", "Potency": "3.16 µM (active)"}
{"smiles": "C[N+]1(CCF)[C@@H]2CC[C@H]1CC(OC(=O)C(O)(c1ccccc1)c1ccccc1)C2", "note": "(stereo partly specified)", "Potency": "15.5 µM (active)"}
